Results filed as inconclusive are left out. Activity calls are given as the source filed them. Calls come from the whole dose curve; as a rule, active = well fitted cell-killing curve with a large enough effect; inconclusive = small, poorly fitted or top-dose-only effect, or effect the other way; inactive = no such curve, though single readings can be large or run the other way.
Each compound was assayed on HeLa (assay: Confirmatory qHTS for gynecologic anti-cancer compounds from libraries of approved drugs and bioactive compounds). Conditions: gynecologic cancer cell panel viability, ATPlite luminescence, 48 h; series mostly up to 57.6 µM.
In short: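 Viability is measured as ATP-dependent luciferase light using ATPlite, read 15 min after reagent addition at room temperature. Compounds, in DMSO, span 57.5 uM down to 0.977 nM over 11 threefold steps for 48 h.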
Note: nearly all actives have a fitted effect of over 55% in size.
Potency is the fitted concentration of half-maximal effect.

| Structure (SMILES) | Potency |
| --- | --- |
| O=C(Nc1cccnc1)N1CCC(Cc2cccc(Oc3ccc(C(F)(F)F)cn3)c2)CC1 | 3.85 µM (active) |
| C[C@]12CCC(=O)C=C1[C@@H]1C[C@@H]1[C@H]1[C@@H]3[C@@H]4C[C@@H]4[C@@]4(CCC(=O)O4)[C@@]3(C)CC[C@@H]12 | 4.85 µM (active) |
| Cn1cnc2c(F)c(Nc3ccc(Br)cc3Cl)c(C(=O)NOCCO)cc21 | inactive |

From PubChem BioAssay AID1345085 (National Center for Advancing Translational Sciences (NCATS), 2018)
